TWEAK Fn14 block – inhibitors of TWEAK-Fn14 signaling, primary screen, luciferase reporter cells, uHTS; TWEAK-stimulated Fn14 reporter cells, luciferase luminescence, 8 h; inhibition, % at 10 µM; 360,000 compounds, 2% hits; in the data active means inhibition above about 50%
LGR2 inh – inhibitors of bursicon-induced LGR2 CRE-luciferase signal, primary screen, cell-based, HEK293, CRE-luciferase reporter, bursicon stimulation. 380,000 compounds, 0.35% hits. Drosophila bursicon receptor LGR2 (rickets). bursicon-stimulated, 4 h. inhibition, % at 9.99 µM;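 active means drop in luminescence signal, shown as inhibition above about 50% in the replicate tests, limit read from the data, passing the limit was not always enough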;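 further: agonist challenge used bursicon conditioned medium at about half maximal strength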
HSF-1 act – HSF-1 activators, primary screen, NIH3T3-HGL cells, MG132 stress, luminescence, single point. NIH3T3-HGL HSF-1 luciferase reporter, 8 h; 100% = twice DMSO control signal. activation, % at 9 µM. 300,000 compounds, 1.7% hits;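 active means mean replicate activation of at least 50% with a set share of replicates each reaching 50%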;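 further: 0% = median of the neutral control wells and 100% = twice that signal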
HSF1 inh – HSF1 inhibitors in luciferase reporter cells, primary screen, cell-based, NIH3T3, luminescence; AID 2098, 2009; activity change, negative = inhibition, % at 7.5 µM (by protocol); NIH3T3-HGL HSE-luciferase, MG132-induced, luminescence 8 h; hits give low values; 300,000 compounds, 0.77% hits;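 active means more than half of replicate wells show activity change below -50%, luminescence cut by over half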;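 further: luciferase reports HSF-1 transcriptional activity via heat shock element; 0% = median of DMSO wells and -100% = zero luminescence signal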
LMP1 NFkB inh – EBV LMP1-driven NF-kappaB luciferase reporter inhibitors, primary screen, cell-based, luminescence, single point; LMP1-induced NF-kappaB luciferase reporter cells; inhibition, % at 12.5 µM; 350,000 compounds, 0.69% hits; AID 504558, 2011; in the data active means inhibition above about 41%;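 further: 0% = neutral control wells and 100% = reference inhibitor control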
TROY NFkB inh – inhibitors of TROY-driven NF-kB signaling, primary screen, Q293 LMP1-TROYcd cells, NF-kB luciferase, uHTS | Q293 LMP1-TROYcd NF-kB luciferase reporter, 4 h | inhibition, % at 10 µM | 360,000 compounds, 0.98% hits;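 active means compounds whose plate-normalised and pattern-corrected inhibition of the luciferase reporter signal at the single screening dose is 50% or more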
An asterisk follows results filed as active; . = no result shown. Shown are actives, neighbours in structure and some others; about 3.6% of the full set was active somewhere.

SMILES | TWEAK Fn14 block | LGR2 inh | HSF-1 act | HSF1 inh | LMP1 NFkB inh | TROY NFkB inh
COCc1cc(CN2CCCC2)c(O)c2ncccc12 | 6 | 4 | 0 | 1 | 13 | 3
C(=N\Nc1nc2ccccc2[nH]1)/c1cccs1 | -14 | . | 113* | 99 | -38 | -45
Cc1sc(NC(=O)/C=C/c2ccc(C(C)C)cc2)c(C#N)c1C | 12 | . | -6 | -10 | -6 | -21
O=C(COC(=O)c1ccccc1Nc1ccc(SC(F)F)cc1)NC1CC1 | 32 | -16 | 79* | 53 | -7 | -15
COCCCNc1ccn2nc(-c3ccc(OCc4ccccc4)cc3)cc2n1 | 78* | -23 | . | . | . | 49
CC(C)(C)CC(C)(C)c1ccc(OCCOCC[N+](C)(C)Cc2ccccc2)cc1 | 57* | 36 | . | . | 7 | 48
O=C(Nc1ccc(NC(=O)C2CC2)nc1)c1ccccn1 | 62* | . | 33 | -2 | 5 | 13
CC(=O)Nc1ccccc1OC(C)C(=O)N1CC(C)CC(C)C1 (stereo unspecified) | 9 | 21 | 114* | 56 | -1 | -9
CC(C)C(=O)N1CCN(c2ccc(NC(=O)c3cccs3)cc2Cl)CC1 | -10 | . | 20 | 8 | 4 | 16
COC(=O)C[C@@H]1CC[C@@H]2[C@H](COc3ccc(NC(=O)C4CC4)cc3C(=O)N2C)O1 | . | -9 | . | . | . | .
Cc1c(C(=O)N2CCN(c3ccccn3)CC2)sc2ncnc(N3CCN(c4ccccc4)CC3)c12 | 8 | . | 13 | 7 | 12 | 3
COc1ccccc1/C=C/C(=O)Nc1cccnc1 | -20 | -17 | 3 | 5 | -6 | -38
O=C(CSc1nc2ccccc2o1)Nc1nc(-c2ccccc2)cs1 | 84* | -40 | -60 | -56* | -5 | 80*
CC(C)NC(=O)N1CC2(C1)[C@H](c1ccccc1)[C@@H](CO)N2Cc1cccnc1 | . | 6 | . | . | . | .
C[C@@H]1CN([C@@H](C)CO)S(=O)(=O)c2ccc(C#CC3CC3)cc2O[C@@H]1CN(C)C(=O)c1ccncc1 | . | 3 | . | . | . | .
COc1ccc(-c2cc3nc(C)n(N)c(=O)c3s2)cc1 | 101* | 101* | -72 | -70* | 76* | 81*
CCOc1ccc(C(c2c(NC(=O)c3ccco3)sc(C)c2C)N2CCOCC2)cc1 (stereo unspecified) | 66* | 22 | . | . | 8 | 12
C[C@H]1CN([C@@H](C)CO)C(=O)Cc2cc(NC(=O)Cn3cnnn3)ccc2O[C@H]1CN(C)Cc1ccc(Oc2ccccc2)cc1 | . | -1 | . | . | . | .
O=C(CN1c2ccccc2Sc2ccccc21)NNC(=O)Nc1ccc(Cl)c(Cl)c1 | 23 | . | 11 | -1 | -3 | 59*
Oc1cccc2ccc(/C=C/c3cccs3)nc12 | 6 | 8 | 33 | 24 | -68 | -40
O=C(Nc1nc2c(F)cc(F)cc2s1)c1ccccn1 | 42 | 60* | 423* | 348 | 44* | 36
CCCn1nnc(NC(=O)Cc2ccccc2)n1 | 14 | . | -9 | 3 | 5 | -1
COc1ccc(NC(=O)Nc2cccc(OC)c2)cc1 | -3 | . | 39 | 2 | -9 | -61
O=C(Cc1ccccc1)Nc1ccc(NC(=O)Cc2ccccc2)c(Cl)c1 | -5 | -9 | 1 | -3 | 2 | 9
O=C(C[C@H]1C[C@H]2c3cc(NC(=O)c4ccc5c(c4)OCO5)ccc3O[C@H]2[C@H](CO)O1)NCC1CC1 | . | -3 | . | . | . | .

Bioassay records from PubChem BioAssay.
